Assay outcomes as filed in PubChem BioAssay.
mHTT-CaM PPI inh: inhibitors of human mutant huntingtin-calmodulin interaction | P42858 | inhibition, % at 15 µM | AlphaScreen His-mHTT/GST-CaM binding, luminescence | actives 3.6% (n = 190,000);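 also: 0% = both proteins with DMSO and 100% = one protein alone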
Pf apPOL inh: Pf-apPOL DNA polymerase inhibition; actives 0.25% (n = 210,000); AID 1794808; Recombinant Pf-apPOL, molecular beacon fluorescence, 1.5 h; inhibition, % at 10 µM
* marks the source's active call; other numbers are inactive results; ! = not confirmed by another sample. Hits are enriched below; roughly 3.6% of the tested compounds scored in any of these assays. Rule as the data show it: active = inhibition above about 50%; inactive = the rest.

SMILES	mHTT-CaM PPI inh	Pf apPOL inh
CCn1ccc(C(=O)N2CCCC2c2ccccc2C)n1 (stereo unspecified)	3	3
CC1(C)CC(=O)C2=C(C1)N=C1c3ccccc3C(=O)C1C2c1cccc([N+](=O)[O-])c1 (stereo unspecified)	51*!	-2
Cc1cc2nc(-c3cc(NC(=O)c4ccc(C)c([N+](=O)[O-])c4)ccc3O)oc2cc1C	-3	-2
CCOC(=O)c1sc(-c2ccccc2)cc1NC(=O)c1cccc(N2C(=O)CCC2=O)c1	-4	-4
COc1ccc(C2C(=O)N(C3CCC(C)CC3)CC(=O)N2Cc2ccccc2Cl)cc1OC (stereo unspecified)	15	-8
